The record followed here is PubChem BioAssay (NCATS).

A short description of test [1]: Cell Viability - SK-N-SH (AID 435; calls by dose curve;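 also: potency is read from the fitted curve at half-maximal effect; compound exposure lasted 40 h at 37 °C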). The following applies: SK-N-SH neuroblastoma cell viability qHTS. Summed up:
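Human neuroblastoma line, 40 h exposure at 37 °C, ATP quantified via luciferase luminescence; DMSO and 100 uM tamoxifen define 0 and 100% inhibition for AC50 fitting.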

The nature of test [2]: Cellular Toxicity (caspase-3) Jurkat (AID 655).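 Also: cells exposed to compound for 16 h at 37 °C before reading.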 The note with it: Jurkat caspase-3 activation, luminescence, DMSO = 0%, tamoxifen = 100%; at 92.2 µM (top of the series). An outline of the steps: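 qHTS in human Jurkat T-cell leukemia line: 16 hr compound treatment at 37 °C, caspase-3/7 activity measured by Caspase-Glo luminescence. AC50 derived from Hill equation.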
Test [3] can be described thus: Cellular Toxicity (caspase-3) BJ (AID 658). The note with it: BJ fibroblasts, luminescence, normalized: DMSO 0%, staurosporine 100%; series mostly up to 91.7 µM. An outline of the steps: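 Luminescent aminoluciferin-substrate cleavage reports caspase 3/7 activity in normal human BJ fibroblasts after 16 hr compound exposure at 37 °C. Normalized to DMSO (basal) and 10 uM staurosporine (100%); AC50 from Hill fit of concentration-response.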

A short description of test [4]: Cellular Toxicity (caspase-3) SK-N-SH (AID 661). The following applies: SK-N-SH caspase-3 activation, qHTS, DMSO as zero, staurosporine as full; series mostly up to 91.7 µM. Summed up:
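Human SK-N-SH neuroblastoma cells, 1500/well, were exposed to compounds for 16 hours at 37 °C. Caspase-Glo 3/7 luminescence was normalized to DMSO (basal) and 10 uM staurosporine (100%), and AC50 came from a Hill fit.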
In general terms: qHTS replaces the single test concentration by a dilution series.

Test [5] is described as follows: Cellular Toxicity (caspase-3) N2a (AID 665).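 Also: compound exposure lasted 16 h at 37 °C before readout.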 The note with it: N2a cells, luminescence, normalized: DMSO 0%, 10 µM staurosporine 100%; at 92.2 µM (top of the series). Summed up:
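Mouse N2a neuroblastoma cells, 1500 per well, treated 16 h at 37 °C in complete medium; caspase-3/7 activity by Caspase-Glo luminescence after 1 h. Normalized to DMSO and 10 uM staurosporine; AC50 from Hill fits.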

Test [6] is described as follows: Cellular Toxicity (caspase-3) Renal Proximal Tubule (AID 667).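 Also: cells exposed to compound for 16 hours at 37 °C before detection.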 The following applies: renal proximal tubule cells; at 91.7 µM (top of the series), primary cells freshly taken from rat, solvent-only wells 0%, staurosporine 100% unless noted. An outline of the steps: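 Caspase-Glo 3/7 read-out, rat primary kidney proximal tubule cells. Compound exposure 16 h, 37 °C; detection after 1 h at RT. Activity scaled to DMSO and 10 uM staurosporine.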

The nature of test [7]: MultiTox-Fluor Cytotoxicity Assay - LYMP1-001 - Dead Cells (AID 946).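 Also: 0% = DMSO and 100% = tetraoctylammonium bromide.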 The note with it: LYMP1-001 lymphoblastoid cells, dead-cell protease fluorescence; series mostly up to 92.2 µM. An outline of the steps:
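Seed 2500 LYMP1-001 cells/well, incubate 5 hr at 37 C; add compound, 16 hr at 37 C; add MultiTox-Fluor reagent, 60 min RT; read dead-cell fluorescence Ex/Em=485/520. Normalize to DMSO and 15 uM tetraoctylammonium bromide.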

Test [8] can be described thus: qHTS assay for small molecule antagonists of peroxisome proliferator-activated receptor delta signaling (AID 588535; active = well fitted inhibition curve with a large enough effect in the signal ratio, with a control signal flat, not every such curve was filed as active; the % refers to the signal ratio;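 as to max response: cells co-treated with a PPAR-delta agonist as stimulator during compound exposure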). The note with it: HEK293T PPARd-UAS-bla, beta-lactamase FRET ratio, 18 h; 460 nm channel. An outline of the steps: (§1)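 Reporter: UAS-bla under PPAR-delta response element, HEK293T host. Medium: 2% charcoal/dextran FBS. Dosing: titration, 18 hrs, 37 C. Detection: CCF4, 2 hrs RT, 405 ex/460 and 530 em.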

For test [9], the target named is Peroxisome proliferator-activated receptor delta (Homo sapiens) (UniProt Q03181). Described as above. The following applies: HEK293T PPARd-UAS-bla, beta-lactamase FRET ratio, 18 h; series mostly up to 76.7 µM. An outline of the steps:
as §1

In test [10] the target is Vitamin D3 receptor (Homo sapiens) (UniProt P11473). Kind of test: qHTS assay for small molecule antagonists of vitamin D receptor signaling (AID 588541; calls by dose curve;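 also: receptor activated by calcitriol during compound treatment; % is scaled to controls: 0 for no effect and ±100 for the full control effect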). The note with it: HEK293T VDR-UAS-bla, beta-lactamase ratio, antagonist mode; series mostly up to 76.7 µM. An outline of the steps:
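VDR-UAS-bla HEK293T cells (2000/well, 2% charcoal-stripped FBS) were treated with titrated compounds plus 1-alpha,25-dihydroxyvitamin D3 (50 nM or 3 nM final) for 16 h at 37 C. CCF4 beta-lactamase fluorescence was read; Hill fits gave IC50.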

Test [11] has the same target. Kind of test: qHTS assay for small molecule agonists of vitamin D receptor signaling (AID 588543; calls by dose curve;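 also: 0% = DMSO basal and 100% = reference agonist control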). The following applies: HEK293T VDR-UAS-bla, beta-lactamase ratio, 16 h; series mostly up to 76.8 µM. An outline of the steps:
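Measured: β-lactamase reporter activity (CCF4, 405 nm excitation, 460/530 nm emission) in HEK293T VDR-UAS-bla cells after 16 h compound exposure at 37 °C. Normalization against 50 nM 1α,25-dihydroxyvitamin D3 and DMSO; Hill-fit EC50.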

The nature of test [12]: Cellular Toxicity (caspase-3) H-4-II-E (AID 663).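 Also: cells exposed to compound for 16 hr before readout.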 The note with it: H-4-II-E rat hepatoma, scaled: DMSO 0%, 100 µM tamoxifen 100%; series mostly up to 92.2 µM. An outline of the steps: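 Luminescence from caspase-cleaved aminoluciferin substrate, read 20 min after reagent addition, reports caspase 3/7 activation in rat H-4-II-E cells after 16 hr compound exposure. Normalized to DMSO (basal) and 100 uM tamoxifen (100%); AC50 from Hill fits.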

Test [13] in a line: Cellular Toxicity (caspase-3) Hek293 (AID 664).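 Also: cells exposed to compound for 16 h at 37 °C before readout.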 The note with it: HEK293 caspase-3 activation, DMSO = 0%, 100 µM tamoxifen = 100%; series mostly up to 92.2 µM. Summed up:
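HEK293 cells in complete medium treated 16 h at 37 °C, then Caspase-Glo 3/7 luminescence read after 20 min at room temperature. Normalized to DMSO and 100 uM tamoxifen; AC50 from Hill fit of concentration-response.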

Test [14] in a line: Cell Viability - LYMP2-019 (AID 973).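 Also: cells exposed to compound for 24 h at 37 °C; 0% = DMSO alone and full effect = 92 µM tetraoctylammonium bromide; nearly all actives have a fitted effect of over 55% in size.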 The following applies: LYMP2-019 lymphoblastoid cell line viability; series mostly up to 92.2 µM. Summed up:
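Human lymphoblastoid LYMP2-019 cells (2500/well) preincubated 5 h at 37 C, then treated 24 h at 37 C in complete medium. Viability by CellTiter-Glo ATP luminescence after 30 min at room temperature; AC50 from Hill fits.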

Test [15] addresses Peroxisome proliferator-activated receptor gamma (Homo sapiens) (UniProt P37231). The test is described as follows: qHTS assay for small molecule antagonists of peroxisome proliferator-activated receptor gamma signaling (AID 588537; active = well fitted inhibition curve with a large enough effect in the signal ratio, with a control signal flat, not every such curve was filed as active; the % refers to the signal ratio;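 also: reporter cells co-stimulated with 50 nM rosiglitazone agonist during compound treatment; % of control where 0% means no effect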). The following applies: HEK293 PPARg-UAS-bla, beta-lactamase ratio, antagonist mode; series mostly up to 76.8 µM. Summed up: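 We seeded GeneBLAzer HEK293 reporter cells at 3000 per well, allowed 6-6.5 h attachment at 37 C, then co-treated with test compound titrations and 50 nM rosiglitazone overnight (16 h). Inhibition was quantified from 460/530 nm emission ratios.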

Test [16] in a line: qHTS assay for small molecule agonists of the antioxidant response element (ARE) signaling pathway (AID 651741; active = well fitted activation curve with a large enough effect in the signal ratio; the % refers to the signal ratio; also: potency is read from the fitted curve at half-maximal effect; as to activation: % of control where 0% means no effect). The following applies: HepG2 ARE-bla reporter, beta-lactamase FRET ratio, 16 h; series mostly up to 96 µM. Summed up:
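Compounds in DMSO are pinned onto HepG2 ARE-bla cells (2,000/well) that were preincubated 5 h; plates stay 16 h at 37 C, then beta-lactamase activity is detected with LiveBLAzer B/G substrate by fluorescence.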

The nature of test [17]: Cell Viability - LYMP2-021 (AID 974).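 Also: compound exposure lasts 24 hours at 37 °C; % is scaled to controls: 0 for no effect and ±100 for the full control effect; nearly all actives have a fitted effect of over 55% in size.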 The following applies: LYMP2-021 lymphoblastoid cells viability; series mostly up to 92.2 µM. Summed up: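 Human lymphoblastoid LYMP2-021 cells, 2500/well in complete medium, treated 24 hours at 37 C. Intracellular ATP by CellTiter-Glo luminescence (30 min, RT); AC50 from Hill fits of concentration-response.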
For test [18], the target named is Bile acid receptor (Homo sapiens) (UniProt Q96RI1). Kind of test: qHTS assay for small molecule antagonists of farnesoid X receptor signaling (AID 588526; calls by dose curve; also: % is scaled to controls: 0 for no effect and ±100 for the full control effect). The following applies: HEK293T FXR-UAS-bla, beta-lactamase ratio, antagonist mode; series mostly up to 76.7 µM. Summed up:
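Concentration-response titrations were fitted to the Hill equation for half-maximal inhibition and maximal response, with data normalised to 50 uM chenodeoxycholic acid and DMSO control wells. Cells: FXR-UAS-bla HEK293T, dialyzed FBS.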

The nature of test [19]: Cell Viability - NIH 3T3 (AID 541).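 Also: plate controls were DMSO alone for no effect and tamoxifen positive control for full effect; nearly all actives have a fitted effect of over 25% in size.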 The note with it: NIH 3T3 cell viability, qHTS; activity change, negative = cytotoxicity: at 92.2 µM (top of the series). Summed up: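 Mouse NIH 3T3 fibroblasts, 1000 cells/well, rested 5 hr at 37 °C, then exposed to compound for 40 hr at 37 °C in complete medium. Viability read as intracellular ATP by CellTiter-Glo luminescence; AC50 from Hill-equation fits of concentration-response data.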

“And” between values parts separate entries of the source, which are not always exact repeats. Equal values may be shown once. Records with an inconclusive call do not appear. The source made the active and inactive calls. Unless noted, calls follow the shape of the dose curve; as a rule, active = well fitted curve in the direction sought with a large enough effect; inconclusive = small, poorly fitted or top-dose-only effect, or another doubt; inactive = no such curve, though single readings can be large; an effect the other way counts as inactive or inconclusive.

Chain of Bile acid receptor (Homo sapiens) (Q96RI1 whole entry, looked up): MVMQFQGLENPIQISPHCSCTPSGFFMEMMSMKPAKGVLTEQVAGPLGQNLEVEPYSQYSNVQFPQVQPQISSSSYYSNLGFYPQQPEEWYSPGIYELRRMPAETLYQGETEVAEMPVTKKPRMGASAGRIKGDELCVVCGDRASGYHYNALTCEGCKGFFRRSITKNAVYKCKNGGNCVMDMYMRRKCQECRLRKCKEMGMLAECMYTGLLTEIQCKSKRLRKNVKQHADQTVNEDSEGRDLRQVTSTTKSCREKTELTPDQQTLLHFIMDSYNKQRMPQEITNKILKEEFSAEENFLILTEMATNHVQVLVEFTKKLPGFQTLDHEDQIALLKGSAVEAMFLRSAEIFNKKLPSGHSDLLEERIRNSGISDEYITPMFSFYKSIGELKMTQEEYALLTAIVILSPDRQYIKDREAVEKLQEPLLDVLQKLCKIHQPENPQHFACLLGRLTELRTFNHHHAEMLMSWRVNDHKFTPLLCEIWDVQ
Chain of Peroxisome proliferator-activated receptor delta (Homo sapiens) (Q03181 whole entry, looked up): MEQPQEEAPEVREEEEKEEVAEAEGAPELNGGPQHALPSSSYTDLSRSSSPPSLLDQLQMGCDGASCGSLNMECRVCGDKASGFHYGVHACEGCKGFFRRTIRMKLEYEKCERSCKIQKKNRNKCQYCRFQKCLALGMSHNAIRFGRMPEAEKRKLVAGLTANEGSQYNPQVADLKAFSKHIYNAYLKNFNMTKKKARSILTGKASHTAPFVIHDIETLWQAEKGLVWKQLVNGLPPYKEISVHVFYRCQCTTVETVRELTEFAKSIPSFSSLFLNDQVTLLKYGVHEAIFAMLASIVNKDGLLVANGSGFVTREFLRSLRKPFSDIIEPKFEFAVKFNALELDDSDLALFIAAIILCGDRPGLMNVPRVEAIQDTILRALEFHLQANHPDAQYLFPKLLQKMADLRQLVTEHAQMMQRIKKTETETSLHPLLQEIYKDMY
Chain of Peroxisome proliferator-activated receptor gamma (Homo sapiens) (P37231 whole entry, looked up): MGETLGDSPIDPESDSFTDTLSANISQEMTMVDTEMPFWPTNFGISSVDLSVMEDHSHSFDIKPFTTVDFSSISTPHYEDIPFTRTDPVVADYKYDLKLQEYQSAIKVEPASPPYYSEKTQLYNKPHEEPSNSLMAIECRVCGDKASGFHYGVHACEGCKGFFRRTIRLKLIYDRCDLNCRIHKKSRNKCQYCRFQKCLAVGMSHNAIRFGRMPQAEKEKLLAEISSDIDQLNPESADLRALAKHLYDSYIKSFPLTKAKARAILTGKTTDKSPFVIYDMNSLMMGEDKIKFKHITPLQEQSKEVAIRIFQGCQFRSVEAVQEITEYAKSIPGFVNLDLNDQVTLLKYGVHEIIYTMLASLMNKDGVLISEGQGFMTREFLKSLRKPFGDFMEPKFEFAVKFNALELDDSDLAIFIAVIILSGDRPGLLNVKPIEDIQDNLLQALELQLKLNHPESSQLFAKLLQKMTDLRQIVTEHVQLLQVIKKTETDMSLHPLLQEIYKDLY
Chain of Vitamin D3 receptor (Homo sapiens) (P11473 whole entry, looked up): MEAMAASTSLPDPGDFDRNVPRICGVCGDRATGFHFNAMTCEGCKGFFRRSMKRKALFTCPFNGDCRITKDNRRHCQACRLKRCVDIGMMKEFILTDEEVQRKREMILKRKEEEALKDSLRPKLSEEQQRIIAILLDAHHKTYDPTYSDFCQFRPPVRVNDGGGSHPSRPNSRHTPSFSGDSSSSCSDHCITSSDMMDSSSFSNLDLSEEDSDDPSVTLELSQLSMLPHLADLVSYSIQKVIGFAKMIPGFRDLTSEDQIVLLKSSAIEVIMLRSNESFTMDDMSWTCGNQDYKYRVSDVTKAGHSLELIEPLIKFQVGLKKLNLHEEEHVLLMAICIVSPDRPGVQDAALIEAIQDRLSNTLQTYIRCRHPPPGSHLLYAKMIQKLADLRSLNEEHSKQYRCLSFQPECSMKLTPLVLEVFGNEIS

As to `Brc1ccc(Oc2cc(Br)c(Br)cc2Br)c(Br)c1`, the Potency in test [1] is > 92 µM (inactive). Besides, the caspase-3 activation in test [2] is 17.5% (inactive); in test [5], 12.3% (inactive) and 4.39% (inactive); in test [6] it was 12.3% [at 91.7 µM] (inactive) and -6.38% [at 91.7 µM] (inactive). Also, the result in test [3], in test [4], in test [10] and in test [11] was inactive. The Potency entry in test [7] and in test [9] was “inactive” throughout. The max response in test [8] is 18.7% and 4.79%.
On to `[O-][Br+2]([O-])O`, for which the caspase-3 activation in test [2] is -7.93% (inactive) and -8.01% (inactive); in test [5], -9.36% (inactive) and -10.4% (inactive); in test [6], -18.8% (inactive) and -17.4% (inactive). Moreover, the result in test [3], in [4], in test [12], in [13], in test [10] and in test [11] was inactive. Further, the Potency entry in test [7], in test [14], in test [15] and in [16] was “inactive” throughout.
`ClC(Cl)=C(Cl)Cl`: the Potency in [1] is > 92 µM (inactive). Further, the call in [3], in test [4], in test [18], in test [10] and in test [11] was inactive. Further, the caspase-3 activation was 0.443% (inactive) and 1.4% (inactive) in test [5]; 1.99% (inactive) and -8.12% (inactive) in test [6]. The Potency result in test [14], in [17], in test [15] and in [16] was “inactive” throughout.
On to `C=CC(N)=O`, for which the caspase-3 activation was 0.421% (inactive) and 0.897% (inactive) in test [2]; -0.525% (inactive) and -0.998% (inactive) in test [5]. Also, the molecule was called inactive in test [3], in [4], in [12], in test [13], in [10] and in test [11]. In addition, the Potency result in test [7], in test [14], in [9] and in [16] was “inactive” throughout. Moreover, the max response in [8] was 43.8% and 22.1%.
As for `O=C(Cl)C(Cl)(Cl)Cl`, the caspase-3 activation in test [2] was 3.49% (inactive); in test [6] it was -1.87% (inactive). For the same molecule, the call in test [12], in test [13], in test [18], in [10] and in test [11] was inactive. The Potency result in [7], in test [17], in test [9] and in test [16] was “inactive” in each case. In addition, in test [8], the max response was determined as 6.34%.
On to `CC(O)CCl` (centres undefined), for which the results for the Potency in test [1] and in test [16] were > 92 µM (inactive) and 54.5 µM (active), respectively. The caspase-3 activation was 1.88% (inactive) in test [2], 3.17% (inactive) in test [5] and 7.82% (inactive) in test [6]. The molecule was classed as inactive in test [3], in test [4], in test [12], in [13], in [18] and in test [10]. Moreover, the result in [11] was inactive. For the same molecule, the Potency entry in test [7], in test [14], in test [9] and in test [15] was “inactive” throughout. In addition, in [8], the max response was -27.3% and -9.22%.
For `O=[N+]([O-])c1ccc(Cl)c(Cl)c1`, in test [19], the activity change, negative = cytotoxicity is -16.5% (inactive). Also, the caspase-3 activation in test [2] is 0.916% (inactive). Moreover, the molecule was called inactive in [3], in test [12], in [18], in [10] and in test [11]. Further, the Potency result in test [7], in [14], in test [17] and in test [15] was “inactive” throughout.
